# Assay results reported in PubChem BioAssay (NCATS).
# Results filed as inconclusive are left out. Active and inactive are the calls of the source. The call rests on the fitted dose curve; in most records, active means well fitted inhibition curve with a large enough effect; inconclusive means small, poorly fitted or top-dose-only effect; inactive means no such curve, though single readings can be large or run the other way.
# Assay: Primary qHTS for inhibitors of nuclear receptor binding SET domain protein 2 (NSD2) in an RCH-ACV wild type WT cells (2C) (AID 1645877); further: nearly all actives have a fitted effect of over 70% in size
# Conditions: RCH-ACV (leukaemia line) NSD2 WT (2C) viability, CellTiter-Glo, 72 h; series mostly up to 44.9 µM; activity change, negative = cell killing: at the top concentration
# On the % scale 0 is the no-effect control and ±100 the full control effect; potency means the concentration at half of the fitted maximal effect.
SMILES,"activity change, negative = cell killing",Potency
C[C@@H]1C[C@@H](O)[C@@]23CO[C@]2(CO)C[C@@H](O)CC3[C@@]12CC(c1ccoc1)OC2=O (stereo partly specified),-4.44% (inactive),
O=C(O)CC1(O)C(=O)Nc2ccccc21 (stereo unspecified),-0.374% [at 91.9 µM] (inactive),
C/C=C/C=C/C1=C2C(=O)C3(C)C4C(C(=O)CC(O)/C=C/C)=C(O1)C1(C)C2C2(C)OC1(O)C4(C)OC23O (stereo unspecified),,7.96 µM (active)
CCC(=O)OCC(=O)[C@@]1(OC(=O)CC)[C@@H](C)C[C@H]2[C@@H]3CCC4=CC(=O)C=C[C@]4(C)[C@@]3(F)[C@@H](O)C[C@@]21C,,0.0073 µM (active)
C/C=C(\C)C(=O)O[C@H]1C=CC(=O)O[C@H]1/C=C/[C@H](O)[C@@H](C)O,,23 µM (active)
C=C(C(=O)OC)[C@]12O[C@@](C)(CC[C@@]3(O)/C(=C\C)C(=O)O[C@]3(C)C[C@@H]1OC(=O)C(CO)CN1CCCC1C(=O)O)CC2=O (stereo partly specified),,6.82 µM (active)
COC(=O)/C=C/c1ccc(O[C@@H]2O[C@H](CO)[C@@H](O)[C@H](O)[C@H]2O)cc1,,8.01 µM (active)
Cc1occc(=O)c1O[C@@H]1O[C@H](CO)[C@@H](O)[C@H](O)[C@H]1O,3.85% (inactive),
OC[C@H]1O[C@@H](Oc2cc(O)cc(-c3cc4ccc(O[C@@H]5O[C@H](CO)[C@@H](O)[C@H](O)[C@H]5O)cc4o3)c2)[C@H](O)[C@@H](O)[C@@H]1O,-26.3% [at 17.3 µM] (inactive),
COc1cc(/C=C/c2ccccc2)c(C(=O)O)c(O)c1CC=C(C)C,-16.5% (inactive),
CC1(C)CCC2(C(=O)O)C(O)CC3(C)C(=CCC4C5(C)CCC(OC6OC(CO)C(O)C(O)C6OC6OC(CO)C(O)C(O)C6OC6OCC(O)(CO)C6O)C(C)(C)C5CCC43C)C2C1 (stereo unspecified),2.63% [at 9.23 µM] (inactive),
